Results filed as inconclusive are left out. The source made the active and inactive calls. Unless noted, the call rests on the fitted dose curve; in most records, active means well fitted curve in the direction sought with a large enough effect in the repeat runs; inconclusive means weak or mixed curves; inactive means no such curve, though single readings can be large; an effect the other way counts as inactive or inconclusive.
Key:
[1] = qHTS assay to test for compound auto fluorescence at 535 nm (green) in HEK293 cells (AID 720680)
[2] = qHTS assay to test for compound auto fluorescence at 460 nm (blue) in HEK293 cell free culture (AID 720681)
How it was run: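 Compounds were added to cell-free DMEM with 10% FBS and fluorescence read directly. The blue channel used 405 nm excitation and 460 nm emission, with triamterene as the reference fluorophore.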

[3] = qHTS assay to test for compound auto fluorescence at 535 nm (green) in HEK293 cell free culture (AID 720682)
How it was run: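 Compounds were pin-transferred into cell-free DMEM with 10% FBS, and green fluorescence was read at excitation 485 nm and emission 535 nm. Intensities were expressed as fluorescein-equivalent values.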

[4] = qHTS assay to test for compound auto fluorescence at 590 nm (red) in HEK293 cell free culture (AID 720683)
How it was run: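 Cell-free wells of DMEM with 10% FBS received compound, and intrinsic fluorescence was read at excitation/emission 540/590 nm. Values expressed as equivalence to Rose Bengal sodium.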

[5] = qHTS assay to test for compound auto fluorescence at 590 nm (red) in HepG2 cell free culture (AID 720684)
How it was run: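 Compounds are added to culture medium (MEM, 10% FBS) lacking cells, then fluorescence is read at excitation 540 nm, emission 590 nm, with Rose Bengal sodium as the equivalency standard.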

[6] = qHTS assay to test for compound auto fluorescence at 460 nm (blue) in HepG2 cell free culture (AID 720685)
How it was run: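 Compound (23 nL) or DMSO pinned into cell-free MEM with 10% FBS; blue fluorescence read at 405/460 nm excitation/emission, expressed as auto-fluorescence equivalency to triamterene.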

[7] = qHTS assay to test for compound auto fluorescence at 535 nm (green) in HepG2 cell free culture (AID 720686)
[8] = qHTS assay to test for compound auto fluorescence at 460 nm (blue) in HepG2 cells (AID 720687)
How it was run: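 HepG2 cells in MEM with 10% FBS, attached overnight at 37 C, were exposed to compound or DMSO for 1 hr at 37 C, 5% CO2. Blue fluorescence was read at 405/460 nm, with triamterene as reference fluorophore.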

[9] = target: Glucocorticoid receptor (Homo sapiens) (UniProt P04150); assay: qHTS assay to identify small molecule agonists of the glucocorticoid receptor (GR) signaling pathway (AID 720691; active means well fitted activation curve with a large enough effect in the signal ratio in the repeat runs, not every such curve was filed as active; the % refers to the signal ratio); conditions: GR-bla HeLa, beta-lactamase reporter ratio, 18 h; activation: at 62.4 µM (top of the series)
Chain of Glucocorticoid receptor (Homo sapiens) (P04150 whole entry, looked up): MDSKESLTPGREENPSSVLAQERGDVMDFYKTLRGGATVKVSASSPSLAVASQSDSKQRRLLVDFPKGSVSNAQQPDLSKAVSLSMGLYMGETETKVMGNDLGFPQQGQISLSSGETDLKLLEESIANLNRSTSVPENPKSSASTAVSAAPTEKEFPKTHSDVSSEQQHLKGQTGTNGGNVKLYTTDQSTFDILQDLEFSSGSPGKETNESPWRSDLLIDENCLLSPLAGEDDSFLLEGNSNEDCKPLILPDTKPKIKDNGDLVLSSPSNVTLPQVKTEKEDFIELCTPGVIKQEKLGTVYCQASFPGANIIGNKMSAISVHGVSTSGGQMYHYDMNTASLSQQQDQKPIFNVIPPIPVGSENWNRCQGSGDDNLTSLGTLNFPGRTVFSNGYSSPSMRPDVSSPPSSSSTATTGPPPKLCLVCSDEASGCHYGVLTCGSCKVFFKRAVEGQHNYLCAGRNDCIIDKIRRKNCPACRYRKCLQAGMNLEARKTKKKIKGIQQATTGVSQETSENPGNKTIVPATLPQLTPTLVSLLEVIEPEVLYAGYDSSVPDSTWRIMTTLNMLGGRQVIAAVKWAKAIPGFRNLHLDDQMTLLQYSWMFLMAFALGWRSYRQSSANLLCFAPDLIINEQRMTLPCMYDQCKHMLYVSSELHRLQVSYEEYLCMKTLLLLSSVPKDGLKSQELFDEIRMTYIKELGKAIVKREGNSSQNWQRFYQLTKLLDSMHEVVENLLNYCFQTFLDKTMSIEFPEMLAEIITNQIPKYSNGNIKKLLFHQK
How it was run: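 qHTS in GR-bla HeLa cells: 4 h settling at 37 C/5% CO2, 18 h compound incubation at 37 C, 2 h LiveBLAzer B/G FRET substrate at room temperature, fluorescence intensity measured.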

[10] = target: Glucocorticoid receptor (Homo sapiens) (UniProt P04150); assay: qHTS assay to identify small molecule antagonists of the glucocorticoid receptor (GR) signaling pathway (AID 720692; active means well fitted inhibition curve with a large enough effect in the signal ratio in the repeat runs, not every such curve was filed as active; the % refers to the signal ratio)
How it was run: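 Inhibition of glucocorticoid signalling is measured in HeLa cells with a GRE-controlled beta-lactamase reporter; cells are co-treated with compound and 5 nM dexamethasone (final) for 18 h before FRET substrate readout.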

[11] = qHTS assay to identify small molecule antagonists of the glucocorticoid receptor (GR) signaling pathway - cell viability counter screen (AID 720693); further: nearly all actives have a fitted effect of over 55% in size
[12] = qHTS assay for identifying genotoxic compounds that show differential cytotoxicity against isogenic chicken DT40 cell lines with known DNA damage response pathways - wild type cell line (AID 743012); further: nearly all actives have a fitted effect of over 60% in size; further: potency means the concentration at half of the fitted maximal effect
How it was run: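 First, wild type DT40 cells were plated at 300 per well and equilibrated about 0.5 h at 37 C/5% CO2. Next, compounds in DMSO were added and exposure lasted 40 h. Finally, CellTiter-Glo was added for 30 min at room temperature and luminescence recorded.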

[13] = qHTS assay for identifying genotoxic compounds that show differential cytotoxicity against isogenic chicken DT40 cell lines with known DNA damage response pathways - Rev3 mutant cell line (AID 743014); further: nearly all actives have a fitted effect of over 55% in size; further: potency means the concentration at half of the fitted maximal effect
[14] = qHTS assay to identify small molecule antagonists of the androgen receptor (AR) signaling pathway - cell viability counter screen (AID 743033; further: nearly all actives have a fitted effect of over 45% in size)
[15] = qHTS assay to identify small molecule antagonists of the androgen receptor (AR) signaling pathway using the MDA cell line - cell viability counter screen (AID 743041; further: nearly all actives have a fitted effect of over 45% in size; further: potency means the concentration at half of the fitted maximal effect)
How it was run: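 Same-well cytotoxicity was assessed by CellTiter-Fluor in MDA-kb2 AR-luc cells after 16 h of compound treatment under R1881 agonism.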

[16] = qHTS assay for identifying genotoxic compounds that show differential cytotoxicity against isogenic chicken DT40 cell lines with known DNA damage response pathways - Rad54/Ku70 mutant cell line (AID 743015); further: nearly all actives have a fitted effect of over 60% in size; further: potency means the concentration at half of the fitted maximal effect
[17] = target: Androgen receptor (Homo sapiens) (UniProt P10275); assay: qHTS assay to identify small molecule antagonists of the androgen receptor (AR) signaling pathway (AID 743035; active means well fitted inhibition curve with a large enough effect in the signal ratio in the repeat runs, not every such curve was filed as active; the % refers to the signal ratio)
Chain of Androgen receptor (Homo sapiens) (P10275 whole entry, looked up): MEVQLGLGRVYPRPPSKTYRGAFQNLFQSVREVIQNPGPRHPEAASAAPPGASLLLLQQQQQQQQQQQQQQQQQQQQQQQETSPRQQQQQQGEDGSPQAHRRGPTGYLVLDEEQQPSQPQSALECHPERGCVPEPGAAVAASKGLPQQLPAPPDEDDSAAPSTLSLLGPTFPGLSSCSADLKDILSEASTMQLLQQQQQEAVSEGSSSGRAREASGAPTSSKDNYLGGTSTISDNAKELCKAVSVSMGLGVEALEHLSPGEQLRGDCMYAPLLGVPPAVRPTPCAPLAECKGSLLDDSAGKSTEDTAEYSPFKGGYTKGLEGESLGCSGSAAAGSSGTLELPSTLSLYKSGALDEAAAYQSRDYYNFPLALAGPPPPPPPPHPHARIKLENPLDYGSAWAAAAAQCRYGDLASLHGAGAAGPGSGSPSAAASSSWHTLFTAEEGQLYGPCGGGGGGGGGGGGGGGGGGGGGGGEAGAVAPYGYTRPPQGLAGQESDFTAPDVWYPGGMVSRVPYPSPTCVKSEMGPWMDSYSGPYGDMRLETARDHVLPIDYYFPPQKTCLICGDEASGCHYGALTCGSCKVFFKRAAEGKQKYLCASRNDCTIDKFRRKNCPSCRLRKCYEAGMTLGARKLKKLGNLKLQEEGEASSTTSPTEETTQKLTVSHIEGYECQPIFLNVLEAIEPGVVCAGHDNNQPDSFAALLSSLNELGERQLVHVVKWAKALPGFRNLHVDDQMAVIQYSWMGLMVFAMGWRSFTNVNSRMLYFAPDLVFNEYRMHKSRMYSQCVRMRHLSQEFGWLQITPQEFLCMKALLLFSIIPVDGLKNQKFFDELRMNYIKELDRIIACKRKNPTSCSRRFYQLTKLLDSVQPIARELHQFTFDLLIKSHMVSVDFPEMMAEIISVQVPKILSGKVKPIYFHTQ
How it was run: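 Beta-lactamase FRET read (2 h RT incubation with LiveBLAzer B/G) following 16 h of compound plus R1881 treatment of AR-UAS-bla HEK293 cells, which had been pre-incubated 4 h at 37C.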

[18] = target: Androgen receptor (Homo sapiens) (UniProt P10275); assay: qHTS assay to identify small molecule agonists of the androgen receptor (AR) signaling pathway (AID 743036; active means well fitted activation curve with a large enough effect in the signal ratio in the repeat runs, with a control signal flat, not every such curve was filed as active; the % refers to the signal ratio)
How it was run: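 Activation was read as beta-lactamase FRET signal from LiveBLAzer B/G substrate, added for 2 h at room temperature. Before that, GeneBLAzer AR-UAS-bla GripTite (HEK293) cells had 16 h compound exposure at 37C.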

[19] = target: Androgen receptor (Homo sapiens) (UniProt P10275); assay: qHTS assay to identify small molecule agonists of the androgen receptor (AR) signaling pathway using the MDA cell line (AID 743040; further: nearly all actives have a fitted effect of over 20% in size)
How it was run: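 Human breast carcinoma MDA-kb2 reporter cells (MMTV-luc, AR/GR elements) were treated for 16 h at 37C in 0% CO2 following a 5 h settling period. Signal was quantified by ONE-Glo luminescence.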

[20] = target: Androgen receptor (Homo sapiens) (UniProt P10275); assay: qHTS assay to identify small molecule antagonists of the androgen receptor (AR) signaling pathway using the MDA cell line (AID 743042; further: nearly all actives have a fitted effect of over 55% in size)
How it was run: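 MDA-kb2 breast carcinoma cells carrying MMTV-luciferase (AR/GR responsive) were co-treated with compounds and the agonist R1881 for 16 h at 37C. Inhibition read as ONE-Glo luminescence; CellTiter-Fluor fluorescence measured in parallel for cytotoxicity.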

Measured: Potency

CC(=O)N[C@@H]1C(O[C@H]2O[C@H](C(=O)O)C(O)[C@H](O)[C@H]2O)[C@H](O)[C@@H](CO)O[C@H]1O[C@@H]1C(C(=O)O)O[C@@H](O[C@H]2[C@H](O)[C@@H](CO)OC(O)[C@@H]2NC(C)=O)[C@H](O)[C@H]1O (stereo partly drawn)
inactive: [1] | [2] | [3] | [4] | [5] | [6] | [7] | [8] | [9] | [10] | [11] | [12] | [13] | [14] | [15]

CN1CCN(CCCN2c3ccccc3Sc3ccccc32)CC1
inactive: [1] | [2] | [3] | [4] | [5] | [6] | [7] | [8] | [9] | [10] | [11] | [15]
active: [12] 9.44 µM | [13] 11.9 µM | [16] 13.3 µM

C/C1=C2N=C(/C=C3N=C(/C(C)=C4\[N-]C(C(CC(N)=O)C4(C)CCC(=O)NCC(C)OP(=O)([O-])OC4C(CO)OC(n5cnc6cc(C)c(C)cc65)C4O)C4(C)N=C1C(CCC(N)=O)C4(C)CC(N)=O)C(CCC(N)=O)C\3(C)C)C(CCC(N)=O)C/2(C)CC(N)=O.[CH3-].[Co+3] (stereo not drawn)
active: [15] 23.7 µM
inactive: [1] | [2] | [3] | [4] | [5] | [6] | [7] | [8] | [9] | [10] | [11] | [12] | [13] | [14]

CCCC(CCC)C(N)=O
inactive: [1] | [2] | [3] | [4] | [5] | [6] | [7] | [8] | [9] | [10] | [11] | [12] | [13] | [16] | [15]

O=C1NC(=O)[C@H]2[C@@H]1[C@@H]1C=C[C@H]2C1
inactive: [1] | [2] | [3] | [4] | [5] | [6] | [7] | [8] | [9] | [10] | [11] | [12] | [13] | [16] | [15]

C[C@@](Cc1ccc(O)c(O)c1)(NN)C(=O)O
inactive: [1] | [2] | [3] | [4] | [5] | [6] | [7] | [8] | [9] | [10] | [11] | [14] | [15]
active: [12] 29.8 µM | [13] 29.8 µM

CO/N=C(\C(=O)N[C@@H]1C(=O)N2C(C(=O)O)=C(CSC(=O)c3ccco3)CS[C@H]12)c1csc(N)n1
inactive: [1] | [2] | [3] | [4] | [5] | [6] | [7] | [8] | [9] | [10] | [11] | [12] | [13] | [16] | [17] | [18] | [19] | [15] | [20]

CN(C)CC/C=C1/c2ccccc2CSc2ccccc21
active: [12] 11.4 µM | [13] 12.7 µM
inactive: [1] | [2] | [3] | [4] | [5] | [6] | [7] | [8] | [9] | [10] | [11] | [18] | [19] | [15] | [20]

CCCCCCCCCCCCCCCC(=O)OCC(COC(=O)CCCCCCCCCCCCCCC)OC(=O)CCCCCCCCCCCCCCC
inactive: [1] | [2] | [3] | [4] | [5] | [6] | [7] | [8] | [9] | [10] | [11] | [12] | [13] | [16] | [15]

CN1CCCC(CN2c3ccccc3Sc3ccccc32)C1 (stereo not drawn)
active: [12] 7.5 µM | [13] 8.41 µM
inactive: [1] | [2] | [3] | [4] | [5] | [6] | [7] | [8] | [9] | [10] | [11] | [14]

O=P(O)(O)C(O)(Cc1cnc2ccccn12)P(=O)(O)O
inactive: [1] | [2] | [3] | [4] | [5] | [6] | [7] | [8] | [9] | [10] | [11] | [12] | [13] | [16] | [14] | [15]

C=CCCCCCCCCC(=O)OC
inactive: [1] | [2] | [3] | [4] | [5] | [6] | [7] | [8] | [9] | [10] | [11] | [12] | [13] | [14] | [15]

NCc1ccccc1CC(=O)N[C@@H]1C(=O)N2C(C(=O)O)=C(CSc3nnnn3CC(=O)O)CS[C@H]12
inactive: [1] | [2] | [3] | [4] | [5] | [6] | [7] | [8] | [9] | [10] | [11] | [12] | [13] | [16] | [15]

O=C(O)c1cccc(/C=C2/C[C@@H]3[C@@H](/C=C/[C@@H](O)C4CCCCC4)[C@H](O)C[C@@H]3O2)c1
inactive: [1] | [2] | [3] | [4] | [5] | [6] | [7] | [8] | [9] | [10] | [11] | [12] | [13] | [16] | [19] | [15] | [20]

From PubChem BioAssay (Tox21)
